Screening data deposited in PubChem by National Center for Advancing Translational Sciences (NCATS).
The sample as a whole holds a higher share of hits than the screen did.
RE007 growth inh: less growth of the S. pombe RE007 Vpr strain; AID 651644; actives 0.21% (n = 360,000); S. pombe RE007 Vpr strain, BacTiter-Glo ATP luminescence, 24 h; Potency, µM (titrated, usually from 92.2 µM), actives largely listed as inhibitors; active = well fitted falling curve with a large enough effect; inconclusive = small, poorly fitted or top-dose-only effect; inactive = no such curve, though single readings can be large or run the other way; note: nearly all actives have a fitted effect of over 50% in size
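Fission yeast RE007 carrying one integrated HIV-1 vpr copy, seeded at OD 0.01 in PMG+AL medium with 23 nL pinned compound. Grown 24 h at 30 degrees; viability read by BacTiter-Glo luminescence after 5 min.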
LmPK inh: LmPK (Leishmania mexicana) enzyme inhibition; actives 0.37% (n = 290,000); AID 1721; Potency, µM (series often up to 57.5 µM), usual class: inhibitors; purified LmPK, Kinase-Glo ATP luminescence, 1 h
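Purified LmPK (0.1 nM) converted ADP (0.1 mM) to ATP with PEP (0.5 mM) in imidazole buffer pH 7.2 with KCl and MgCl2, 1 h at room temperature. ATP was read by Kinase-Glo luminescence; data normalized to uninhibited and no-enzyme controls.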
TbPYK inhibitor: inhibitors of Trypanosoma brucei pyruvate kinase; Q57TT1; TbPYK enzyme, Kinase-Glo Plus ATP luminescence, 45 min; Potency, µM (series often up to 76.8 µM), actives largely listed as inhibitors; actives 0.12% (n = 410,000); AID 624173; note: nearly all actives have a fitted effect of over 50% in size
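Glycolytic pyruvate kinase of T. brucei was incubated with substrate, test compound and 130 uM ADP for 45 minutes at room temperature. Luminescent Kinase-Glo Plus signal was measured after 10 minutes.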
Shiga toxin inh: inhibitors of Shiga toxin in Vero cells. Vero cells, Shiga toxin protein synthesis inhibition reporter. inhibition, % at 38.7 µM. actives 9.2% (n = 290,000). AID 2315; in the data active = inhibition mostly above about 28%, no sharp cut-off; inactive = mostly below about 43%
Giardia FBPA inh: Giardia lamblia aldolase inhibition; actives 0.71% (n = 290,000); A8B2U2; Potency, µM (top dose mostly 59.6 µM), hits mostly inhibitors; purified Giardia FBPA; note: nearly all actives have a fitted effect of over 55% in size
Target sequence (A8B2U2 whole entry, looked up): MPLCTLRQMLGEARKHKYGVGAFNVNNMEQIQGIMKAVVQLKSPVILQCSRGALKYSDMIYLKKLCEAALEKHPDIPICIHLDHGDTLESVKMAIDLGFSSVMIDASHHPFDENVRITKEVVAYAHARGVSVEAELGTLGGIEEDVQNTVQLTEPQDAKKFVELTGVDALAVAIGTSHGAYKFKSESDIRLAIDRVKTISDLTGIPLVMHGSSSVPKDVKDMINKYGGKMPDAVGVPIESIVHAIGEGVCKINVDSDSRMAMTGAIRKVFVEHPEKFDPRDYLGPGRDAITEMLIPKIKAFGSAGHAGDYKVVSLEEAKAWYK
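Giardia FBPA (40 nM reagent) was preincubated 10 min at RT with compound (up to 57.5 uM final), then substrate plus GAPDH/TPI/NAD/arsenate coupling system with diaphorase/resazurin was added; resorufin fluorescence (525/598 nm) was read after 20 min.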
Cycloheximide cs: counter-screen for Shiga toxin inhibitors: cycloheximide protein synthesis inhibition. actives 12% (n = 300,000). cell reporter, cycloheximide protein synthesis inhibition counterscreen. max response, %. AID 2314; in the data active = max response mostly above about 13%, no sharp cut-off; inactive = mostly below about 14%; note: read at 38.3 µM for the half of the compounds with a filed dose
Large screens that a line does not name were inactive. Unless noted, calls come from the whole dose curve; as a rule, active = well fitted curve in the direction sought with a large enough effect; inconclusive = small, poorly fitted or top-dose-only effect, or another doubt; inactive = no such curve, though single readings can be large; an effect the other way counts as inactive or inconclusive.

Cc1cc(=O)oc2c3c(ccc12)OCN(Cc1ccc(Cl)cc1)C3	none (no result: RE007 growth inh, LmPK inh, Shiga toxin inh, Giardia FBPA inh, Cycloheximide cs)
Cc1cccc(CC(=O)Nc2ccc(C(=O)N3CCCCC3)cc2)c1	Cycloheximide cs 14
O=C(NCc1csc(-c2cccs2)n1)c1ccsc1	Shiga toxin inh 55, Cycloheximide cs 22
Cc1cc(C)c(NC(=O)CSc2nc(=O)n(Cc3ccncc3)c3c2CCC3)c(C)c1	none (no result: RE007 growth inh, LmPK inh, Shiga toxin inh, Giardia FBPA inh, Cycloheximide cs)
O=C(CC(=O)c1ccccc1)Nc1cccnc1Cl	Shiga toxin inh 73.3, Cycloheximide cs 44.0
O=S(=O)(c1ccc(Cl)s1)N1CCCc2cccc(O)c21	Shiga toxin inh 83.9, Cycloheximide cs 49.5
CC(=O)CSc1nc2ccccc2s1	RE007 growth inh inconclusive, Cycloheximide cs 25
CCOc1cc(C(=S)N2CCCC2)ccc1OC	none
Cc1nc(C)c(-c2csc(Nc3cccnc3)n2)s1	Shiga toxin inh 38, Cycloheximide cs 34
CCOC(=O)c1sc2nc(C)nc(SCC(=O)NC3CCS(=O)(=O)C3)c2c1C (stereo not given)	none
CCc1ccc(/C=C2/C(=O)NC(=O)N2C(C)=O)cc1	Cycloheximide cs 37
Cc1cc(C(=O)Nc2ccc(C(=O)O)cc2)c(C)o1	none
Cc1ccc(NC(=S)NC(C)(C)C)c([N+](=O)[O-])c1	Cycloheximide cs 26
Cc1ccc(CNC(=O)CN2C(=O)COc3ccc(S(=O)(=O)N4CCCCC4)cc32)o1	none
COc1ccc(-c2ccc(-c3noc(C(C)C)n3)c(OC)n2)cc1	Cycloheximide cs 40
O=C(Nc1nc2ccc(F)cc2s1)c1ccc([N+](=O)[O-])o1	none (no result: LmPK inh, Shiga toxin inh, Giardia FBPA inh, Cycloheximide cs)
O=S(=O)(CS(=O)(=O)c1ccc(Cl)cc1)c1ccc(Cl)cc1	none
O=C(COC(=O)/C=C/c1cccs1)Nc1cccc(S(=O)(=O)N2CCOCC2)c1	none
NNc1nc(-c2ccccc2)cs1	Giardia FBPA inh inconclusive, Cycloheximide cs 34
COc1ccc(NC(=S)NC2CCCCCC2)c(OC)c1	RE007 growth inh inconclusive, Shiga toxin inh 48
NC(=O)CSc1nc(-c2ccccc2Cl)ns1	Shiga toxin inh 18.6, Cycloheximide cs 44.8
COc1ccc(-c2csc(-c3ccc(C(=O)O)cc3)n2)cc1	Shiga toxin inh 61, Cycloheximide cs 27
CCOC(=O)c1[nH]c(C)c(CCC(=O)Nc2ccc(Br)c(C)c2)c1C	none (no result: RE007 growth inh, LmPK inh, Shiga toxin inh, Giardia FBPA inh, Cycloheximide cs)
Fc1ccc2c(c1)C(c1ccncc1)=NNC(c1ccc(Cl)cc1)=N2	none
CCN(CC)S(=O)(=O)c1cc(C(=O)OCC(=O)Nc2cccc(S(=O)(=O)N(C)C)c2)ccc1F	none
CCCCN(C(=O)Cc1cccs1)c1nnc(-c2cccnc2)s1	Shiga toxin inh 44, Cycloheximide cs 20
C#CCN(C(=O)c1ccc(OC2CCN(Cc3ccccn3)CC2)cc1)C1CCCCC1	none
Cn1c(=O)n(CC(=O)O)c(=O)c2c1nc1n2CCCN1c1ccc(Cl)cc1	none (no result: RE007 growth inh, LmPK inh, Shiga toxin inh, Giardia FBPA inh, Cycloheximide cs)
O=C(CSc1ncn[nH]1)c1ccccc1	TbPYK inhibitor inconclusive, Shiga toxin inh 51.6, Giardia FBPA inh inconclusive
COc1ccc(-c2csc(CCN3N=C(C)CC3=O)n2)cc1	none
CCCc1ccc(OCCNC(=O)CC)cc1	Cycloheximide cs 16
O=C(CN(Cc1ccc(Cl)cc1)C(=O)CNS(=O)(=O)c1ccc(F)cc1)NCC1CCCO1 (stereo not given)	none (no result: Giardia FBPA inh)
Cc1nc2cc(CO)ccc2n1C	none
Cc1cc(C)n(CC(O)COc2ccc3ccccc3c2)n1 (stereo not given)	Shiga toxin inh 46, Cycloheximide cs 26
O=C(Nc1cccc(C(F)(F)F)c1)N1CCC(CN2CCCCCC2)CC1	none (no result: RE007 growth inh, LmPK inh, Shiga toxin inh, Giardia FBPA inh, Cycloheximide cs)
COc1cccc(C2=CC(c3ccc(C)cc3)n3ncnc3N2)c1 (stereo not given)	none (no result: RE007 growth inh, TbPYK inhibitor)
